Compounds without any hit were thinned out: in the full panel of roughly 83,000, 20% have a hit.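 Cells were grown in 96-well plates and exposed to the test compound at a single concentration for 48 hours; results are reported as percent growth, with values below 10 considered active.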 Activity calls are given as the source filed them.
Key:
Assay in all cases: NCI-60 one-dose screen, 48 h (100 = growth as untreated, 0 = no growth, -100 = all killed)
Conditions in all cases: 10 µM
[1] = test system: HCT-15 colon
[2] = test system: HT29 colon
[3] = test system: SNB-75 CNS
[4] = test system: SNB-19 CNS
[5] = test system: U251 CNS
[6] = test system: PC-3 prostate
[7] = test system: SK-MEL-5 melanoma
[8] = test system: UACC-62 melanoma
[9] = test system: LOX IMVI melanoma
[10] = test system: SK-MEL-28 melanoma

Measured: growth

Nc1ncc(-c2ccc(C(F)(F)F)cc2)c(NC2CCCCCC2)n1
inactive: [1] 73.7% | [2] 31.5% | [3] 57.8% | [4] 49.9% | [5] 22.5% | [6] 12% | [9] 48% | [10] 33.7%
active: [7] 3.53% | [8] 0.46%

CCc1nn2c(-c3ccccc3)c(-c3cc(OC)c(OC)c(OC)c3)nc2s1
inactive: [1] 72.9% | [2] 74.5% | [3] 45.9% | [4] 85.3% | [5] 98.8% | [6] 71.4% | [7] 71.9% | [8] 71.8% | [9] 88.2% | [10] 29.5%

N#CCC1CCCC1
inactive: [1] 99.7% | [2] 105% | [3] 78.7% | [4] 98.8% | [5] 97.4% | [6] 87.9% | [7] 104% | [8] 99.4% | [9] 97.2% | [10] 97.6%

FC(F)(F)c1ccc(-c2cnc(Br)nc2NC2CCCCCC2)cc1
active: [6] 5.8%
inactive: [1] 73.1% | [2] 22.3% | [3] 63.2% | [4] 42.9% | [5] 12.1% | [7] 17.9% | [8] 14.4% | [9] 40.1% | [10] 36.1%

COc1cc(/C=C/C(=O)c2cc(-c3ccc(F)cc3)ccc2O)cc(OC)c1OC
inactive: [1] 84.2% | [2] 87.1% | [3] 91.9% | [4] 86.8% | [5] 79.9% | [6] 54.6% | [7] 48.1% | [8] 58.5% | [9] 48.9% | [10] 100%

c1ccc(CNc2nc(Nc3ccc(-c4nc5ccccc5[nH]4)cc3)c3cn[nH]c3n2)cc1
inactive: [3] 33% | [4] 36.3% | [6] 11.8%
active: [1] 0.22% | [2] -13.9% | [5] -19.8% | [7] -96.4% | [8] -40.9% | [9] -42.1% | [10] -8.67%

O=C(NNc1nc(N2CCCC2)nc(N2CCCC2)n1)c1ccccc1
inactive: [1] 108% | [2] 102% | [3] 88.7% | [4] 99.6% | [5] 98.5% | [6] 101% | [7] 110% | [8] 99.3% | [9] 110% | [10] 106%

CC(=O)Nc1nc(C)c(C(=O)N/N=C/c2cccn2C)s1
inactive: [1] 106% | [2] 101% | [3] 109% | [4] 117% | [5] 103% | [6] 94.9% | [7] 98.4% | [8] 87.7% | [9] 98.4% | [10] 105%

O=C(O)CN1C(=O)C=CC1=O
inactive: [1] 100% | [2] 104% | [3] 103% | [4] 106% | [5] 102% | [6] 99.8% | [7] 101% | [8] 103% | [9] 102% | [10] 123%

CCCCCCCCCCSC(=N)N (tested in a mixture with another compound)
active: [2] 3.13% | [8] 9.19%
inactive: [1] 12% | [3] 91.2% | [4] 75.8% | [5] 31.6% | [6] 65.5% | [7] 80.5% | [9] 48.9% | [10] 72.1%

O=[N+]([O-])c1ccc(Br)o1
inactive: [1] 105% | [2] 95.8% | [3] 97.5% | [4] 107% | [5] 103% | [6] 98.8% | [7] 96.9% | [8] 103% | [9] 93.9% | [10] 104%

O=S(=O)(NC1c2ccccc2Oc2ccccc21)c1cc(Cl)ccc1Cl
inactive: [1] 93.7% | [2] 91.4% | [3] 90.2% | [4] 97.2% | [5] 95.7% | [6] 88.9% | [7] 94.6% | [8] 93.2% | [9] 96.1% | [10] 110%

OC(CNC1CCCC1)Cn1c2ccccc2c2ccccc21 (stereo not given)
inactive: [3] 51.5% | [4] 33.8% | [6] 27%
active: [1] -37.6% | [2] -0.747% | [5] -34.5% | [7] -61.6% | [8] -50.9% | [9] -75.9% | [10] -60%

CNCCCNCCCN1C(=O)c2ccc3c4c(ccc(c24)C1=O)C(=O)N(CCCNCc1ccccc1OC)C3=O
active: [2] -23.4% | [5] 6.5% | [6] 1.85% | [7] -94.2% | [8] -42.2% | [9] -58.3% | [10] -48.2%
inactive: [1] 28% | [3] 15.9% | [4] 36.6%

COc1ccc(-c2nc(SCC(=O)c3ccc(Br)cc3)[nH]c(=O)c2C#N)cc1
inactive: [1] 112% | [2] 101% | [3] 103% | [4] 109% | [5] 109% | [6] 95.1% | [7] 110% | [8] 104% | [9] 102% | [10] 115%

CC(=O)N(O)c1ccc(/C=C/c2ccccc2)cc1
inactive: [1] 62.7% | [2] 47% | [3] 16% | [4] 32.3% | [5] 14.1% | [6] 36.1% | [7] 73.7% | [8] 32.2% | [9] 25.9% | [10] 75.4%

Cc1nc2ccc(-n3c(-c4ccc(Cl)cc4)nc4ccccc4c3=O)cc2n1Cc1ccccc1
inactive: [1] 77% | [2] 95.6% | [3] 95.9% | [4] 108% | [5] 89.1% | [6] 58.6% | [7] 66.7% | [8] 78.4% | [9] 91.9% | [10] 107%

C=C1C(=O)O[C@H]2[C@H]1CC/C(COC(=O)OCCCCCOC(=O)OC/C1=C/CC[C@@]3(C)O[C@H]3[C@H]3OC(=O)C(=C)[C@@H]3CC1)=C\CC[C@@]1(C)O[C@@H]21
active: [1] -87.7% | [2] -85.6% | [5] 4.2% | [6] -25.9% | [7] -78.8% | [8] -26.4% | [9] -90.1% | [10] -11%
inactive: [3] 80.3% | [4] 25.7%

COc1ccccc1CNCCCN1C(=O)c2ccc3c4c(ccc(c24)C1=O)C(=O)N(CCCNCCNCCCN)C3=O
inactive: [1] 90% | [3] 28.4% | [4] 10.3% | [6] 42.1% | [8] 23.5% | [10] 25.4%
active: [2] 6.6% | [5] -1.05% | [7] -31.7% | [9] 6.84%

O=c1ccc2nc(-c3ccccc3)nn(-c3ccccc3)c-2c1
active: [1] -75.9% | [2] -53.5% | [9] -51.9%
inactive: [3] 93.3% | [4] 78% | [5] 66.2% | [6] 43.5% | [7] 19.8% | [8] 30.1% | [10] 26.4%

CN1/C(=C\C(I)C(I)C2=[N+](C)c3ccccc3C2(C)C)C(C)(C)c2ccccc21 (stereo not given)
active: [2] 4.84% | [5] 7.67% | [6] 5.52% | [7] -97.4%
inactive: [1] 13.8% | [3] 14.5% | [4] 18.9% | [8] 19.4% | [9] 12% | [10] 28.5%

CCCCOCCOCCOCc1cc2c(cc1Br)OCO2
inactive: [1] 97.1% | [2] 92.6% | [3] 99.7% | [4] 106% | [5] 94.9% | [6] 93.2% | [7] 97.8% | [8] 89.9% | [9] 106% | [10] 106%

CCOC(=O)c1c(C(F)(F)F)n([O-])c2ccc(OC)cc2[n+]1=O
active: [6] -3.79% | [7] -29.4%
inactive: [1] 23.7% | [2] 48.1% | [3] 11.8% | [4] 25.8% | [5] 26.6% | [8] 22.8% | [9] 31.2% | [10] 60.8%

Cc1ccc(/C=C2\CN(Cc3cn(CCNc4ccnc5cc(Cl)ccc45)nn3)C/C(=C\c3ccc(C)cc3)C2=O)cc1
active: [1] -29.4% | [2] -45.1% | [4] -29.8% | [5] -73.7% | [6] -32.4% | [7] -90.5% | [8] -58.4% | [9] -82.9% | [10] -83.5%
inactive: [3] 18.1%

COc1cccc(C(=O)NNc2nc(N3CCN(C4CCCCC4)CC3)nc(N3CCN(C(c4ccccc4)c4ccccc4)CC3)n2)c1
inactive: [1] 25.4% | [2] 24% | [3] 63.6% | [4] 47.7% | [5] 32.6% | [6] 21% | [8] 39.6% | [10] 64.3%
active: [7] -85.1% | [9] 7.83%

CCn1nc(-c2ccccn2)c2cccnc2c1=S
inactive: [1] 67.2% | [2] 51.9% | [3] 95.4% | [4] 93.9% | [5] 74.5% | [6] 38.4% | [7] 59.3% | [8] 81.2% | [9] 87.5% | [10] 89.4%

CC[C@@]1(C(N)=O)CC2C=CC1C2 (stereo not given in full)
inactive: [1] 116% | [2] 106% | [3] 92.4% | [4] 107% | [5] 113% | [6] 93.1% | [7] 106% | [8] 107% | [9] 105% | [10] 112%

COc1cc(-c2nc(-c3nnc(-c4cccnc4)o3)c3ccccn23)cc(OC)c1OC
inactive: [1] 111% | [2] 97.4% | [3] 96.7% | [4] 102% | [5] 95% | [6] 101% | [7] 90.7% | [8] 106% | [9] 97.3% | [10] 121%

Source: PubChem BioAssay (NCI)
